The campaign covered roughly 5,500 compounds. About 2,000 (36%) were called active. Another 18% or so got no clear call; they are omitted. Rule as the data show it: active = normalized growth mostly below about 0.91 (no sharp cut-off); inconclusive = no clear call, values can overlap the other calls; inactive = mostly above about 0.92. This is one part of the list.
Test: chemical genetic growth profiling, strain panel (AID 1159580);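 also: tested at 20 µM; growth read once vehicle control cultures reached saturation at 30 °C; 1 = growth at the plate median or of vehicle wells; lower values mean less growth of the strain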
Settings: S. cerevisiae deletion strains, growth OD

Measured: normalized growth

NNC(N)=O
inactive: locus YAL013W, strain DEP1, hits give low values 1.03 | locus YAL040C, strain CLN3, hits give low values 1.01 | locus YCL061C, strain MRC1 (second series), hits give low values 1.01 | locus YDR363W, strain ESC2, hits give low values 1.02 | locus YER002W, strain NOP16, hits give low values 1.01 | locus YGR229C, strain SMI1, hits give low values 1.03 | locus YJR075W, strain HOC1, hits give low values 1.02 | locus YMR307W, strain GAS1, hits give low values 0.998 | locus YNL175C, strain NOP13, hits give low values 1.01 | locus YNL197C, strain WHI3, hits give low values 1 | locus YNL224C, strain SQS1, hits give low values 1 | locus YNL322C, strain KRE1, hits give low values 1.03 | locus YOR083W, strain WHI5 (second series), hits give low values 1 | locus YPL055C, strain LGE1, hits give low values 1.05

Source: PubChem BioAssay AID1159580 (chemical genetic matrix, 2015)
